activation, Potency and activity change, negative = inhibition data for 26 compounds are collected here from PubChem BioAssay (NCATS).

Assay [1] has as its target Cellular tumor antigen p53 (Homo sapiens) (UniProt P04637). The assay is described as follows: Primary qHTS for small molecule compounds that upregulate eGFP-tagged delta133p53alpha (in N-terminal) cells. (AID 2060322). Also: nearly all actives have a fitted effect of over 75% in size. Also: potency is read from the fitted curve at half-maximal effect.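 As to activation: series mostly up to about 56 µM; 0% = DMSO vehicle and 100% = reference activator.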 The conditions noted are these: NCI-H358 eGFP-delta133p53alpha fluorescence, 24 h; activation: hits give high values. The procedure, abridged:
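NCI-H358 cells pre-induced 24 h with 10 ng/ml doxycycline to express N-terminal eGFP-delta133p53alpha, then dosed 24 h at 37C without doxycycline; fixed, Hoechst-stained, GFP intensity by laser scanning cytometry, normalized to DMSO (0%) and 57.5 uM 5-azacytidine (100%).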
On the technique in general: In qHTS, concentration-response curves come from the screen itself.

Assay [2] addresses Aldehyde dehydrogenase, mitochondrial (Homo sapiens) (UniProt P05091). As to the kind of experiment: qHTS for Inhibitors of the Aldehyde Dehydrogenase Family (ALDH2) Primary screen (AID 2061308).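 Also: plate controls were vehicle for no effect and reference inhibitor for full effect; nearly all actives have a fitted effect of over 55% in size.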
For assay [3], the target named is Retinaldehyde dehydrogenase 3 (Homo sapiens) (UniProt P47895). The assay is described as follows: qHTS for Inhibitors of the Aldehyde Dehydrogenase Family (ALDH1A3) Primary screen (AID 2061315).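 Also: plate controls were DMSO vehicle for no effect and reference inhibitor for full effect.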

Records with an inconclusive call do not appear. Unmarked numbers belong to inactive results. Calls of active or inactive are those of the source. Calls follow the shape of the dose curve; as a rule, active = well fitted curve in the direction sought with a large enough effect; inconclusive = small, poorly fitted or top-dose-only effect, or another doubt; inactive = no such curve, though single readings can be large; an effect the other way counts as inactive or inconclusive.

Sequence of Cellular tumor antigen p53 (Homo sapiens) (P04637 whole entry, looked up): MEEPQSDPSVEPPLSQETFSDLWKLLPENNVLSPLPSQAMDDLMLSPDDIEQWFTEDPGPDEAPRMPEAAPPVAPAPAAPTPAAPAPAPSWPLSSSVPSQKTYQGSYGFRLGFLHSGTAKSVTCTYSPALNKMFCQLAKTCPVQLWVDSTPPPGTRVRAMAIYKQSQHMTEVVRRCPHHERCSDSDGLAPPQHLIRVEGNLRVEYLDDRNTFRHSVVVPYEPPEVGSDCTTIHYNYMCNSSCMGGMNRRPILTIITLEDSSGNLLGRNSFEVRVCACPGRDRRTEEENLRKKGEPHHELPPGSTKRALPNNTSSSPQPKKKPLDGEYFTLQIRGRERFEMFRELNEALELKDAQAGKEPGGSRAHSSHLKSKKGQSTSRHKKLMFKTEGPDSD

On to `O=C(CCCCc1ccc2ccccc2c1)C(F)(F)F`, for which the activation in assay [1] is 4.33%. In addition, the Potency entry in assay [2] and in assay [3] was “inactive” each time.

For the compound `CC1=C[C@H](O)[C@H]2C(C)(C)CCC[C@]2(C)[C@@]1(O)CO`, the activation in assay [1] is -2.68%. Moreover, the Potency result in assay [2] and in assay [3] was “inactive” throughout.

For `CCOC(=O)c1csc(Nc2ccc(Cl)cc2)n1`, the activation in assay [1] was -7%. Further, the Potency entry in assay [2] and in assay [3] was “inactive” in each case.

Regarding `Cc1cc(C(C)Nc2ccccc2C(=O)O)c2nc(N3CCOCC3)cc(=O)n2c1` (stereo not drawn), the activation in assay [1] was 14.3%. Further, the Potency entry in assay [2] and in assay [3] was “inactive” throughout.

On to `C[C@@H]1O[C@@H](O[C@H]2[C@H](OC(=O)[C@]34CCC(C)(C)C[C@H]3C3=CCC5[C@@]6(C)C[C@H](O)[C@H](O[C@@H]7O[C@H](C(=O)O)[C@@H](O)[C@H](O)[C@H]7O)[C@@](C)(CO)C6[C@H](O)C[C@@]5(C)[C@]3(C)C[C@H]4O)O[C@@H](CO)[C@@H]2O)[C@H](O)[C@H](O)[C@H]1O[C@@H]1OC[C@@H](O)[C@H](O[C@H]2OC[C@](O)(CO)[C@H]2O)[C@H]1O` (stereo partly drawn), for which the activation in assay [1] is 21.4%. In addition, the activity change, negative = inhibition in assay [2] is 4.26% [at 11.2 µM]; in assay [3], 16.1% [at 11.2 µM].

For the compound `OC[C@H]1O[C@@H](n2cnc3c(NCc4ccc(O)cc4)ncnc32)[C@H](O)[C@@H]1O`, in assay [1], the activation is 13.7%. The Potency result in assay [2] and in assay [3] was “inactive” throughout.

Take `C=CC1(C)CC(OC(=O)C(=C)C(O)COC(C)=O)C(C(=C)C(=O)OC)C(O)C1C(=C)CO` (stereo not drawn): the activation in assay [1] was -2.29%. The Potency entry in assay [2] and in assay [3] was “inactive” throughout.

For `CC1(C)CC2C(O)C3=C(CC(C)(O)C2C1)C(=O)OC3` (stereo not drawn), the activation in assay [1] was -6.87%. The Potency result in assay [2] and in assay [3] was “inactive” throughout.

Take `CC1OC2OC(=O)C3(C)CC4=C(CO)C5=C(CC(=O)C4(C)C(C1=O)C23)C(C)(C)OC(=O)C5` (stereo not drawn): the activation in assay [1] was -7.63%. Besides, the Potency result in assay [2] and in assay [3] was “inactive” each time.

Take `CC(=O)OC(C)(C)/C=C/C(=O)[C@](C)(O)[C@H]1C(O)C[C@@]2(C)[C@@H]3CC=C4[C@@H](C=C(O[C@@H]5O[C@H](CO)[C@@H](O)[C@H](O)[C@H]5O)C(=O)C4(C)C)[C@]3(C)C(=O)C[C@]12C` (stereo partly drawn): the activation in assay [1] was 22.3%. The Potency entry in assay [2] and in assay [3] was “inactive” each time.

For the compound `COC(=O)c1ccnc(-c2cc(C(=O)NCCc3ccccc3)ccn2)c1`, the activation in assay [1] was 3.67%. The Potency result in assay [2] and in assay [3] was “inactive” throughout.

On to `C=C1C(=O)O[C@@H]2[C@H]3C(C)=CC(=O)C3=C(C)CC[C@@H]12`, for which the Potency in assay [1] is 10.7 µM (active). For the same compound, the Potency entry in assay [2] and in assay [3] was “inactive” throughout.

Regarding `COC1=CC(=O)O[C@@H](CCc2ccccc2)[C@@H]1O`, in assay [1], the activation was -13%. For the same compound, the Potency entry in assay [2] and in assay [3] was “inactive” in each case.

Take `Nc1c(S(=O)(=O)c2ccccc2)c2nc3ccccc3nc2n1-c1ccc(F)cc1`: the activation in assay [1] was -10.3%. The Potency entry in assay [2] and in assay [3] was “inactive” each time.

With `CC1=CC(=O)CC(C)(CO[C@@H]2O[C@H](CO)[C@@H](O)[C@H](O)[C@H]2O)C1(O)/C=C/C(C)=C/C(=O)O` (stereo partly drawn), in assay [1], the activation is 0.893%. The Potency entry in assay [2] and in assay [3] was “inactive” in each case.

With `C[C@]1(OC(=O)/C=C\c2ccc(O)cc2)C[C@@H](O)[C@]2(O)C=CO[C@@H](O[C@@H]3O[C@H](CO)[C@@H](O)[C@H](O)[C@H]3O)C12` (stereo partly drawn), the activation in assay [1] was 23.7%. The Potency entry in assay [2] and in assay [3] was “inactive” throughout.

In the case of `C[C@@H]1CC[C@]2(C(=O)O[C@@H]3O[C@H](CO[C@@H]4O[C@H](CO)[C@@H](O)[C@H](O)[C@H]4O)[C@@H](O)[C@H](O)[C@H]3O)CC[C@]3(C)C(=CCC4[C@@]5(C)CC[C@H](O)[C@](C)(C(=O)O)C5CC[C@]43C)[C@@H]2[C@]1(C)O` (stereo partly drawn), the activation in assay [1] was -6.11%. In addition, the Potency entry in assay [2] and in assay [3] was “inactive” throughout.

In the case of `Fc1cccc(CN(C2=NCCN2)c2c(Cl)cccc2Cl)c1`, the activation in assay [1] was -15%. In addition, the Potency result in assay [2] and in assay [3] was “inactive” throughout.

`Cc1cccc(/C=N/Nc2cc(N3CCOCC3)n3nc(-c4ccncc4)cc3n2)c1`: in assay [1], the Potency was 19 µM (active). Further, the Potency result in assay [2] and in assay [3] was “inactive” each time.

Regarding `C/C(=C\CCC(C)CCO)C(=O)OC1(C)CCC2C(C(=O)O)=COC(OC3OC(CO)C(O)C(O)C3O)C21` (stereo not drawn), the activation in assay [1] is 4.58%. The Potency entry in assay [2] and in assay [3] was “inactive” in each case.

As to `CN(C)CCCn1cc(C2=C(c3c[nH]c4ccccc34)C(=O)NC2=O)c2ccccc21`, the Potency in assay [1] is 30.1 µM (active). Besides, the Potency result in assay [2] and in assay [3] was “inactive” in each case.

Regarding `CC(CCC1(O)OC2CC3C4CCC5CC(O[C@@H]6O[C@H](CO)[C@@H](O)[C@H](O)[C@H]6O[C@@H]6OC[C@@H](O)[C@H](O)[C@H]6O)C(O)CC5(C)C4CCC3(C)C2C1C)CO[C@@H]1O[C@H](CO)[C@@H](O)[C@H](O)[C@H]1O` (stereo partly drawn), the activation in assay [1] was -5.36%. Further, the Potency result in assay [2] and in assay [3] was “inactive” throughout.

For the compound `C=C(C)[C@@H]1CC[C@]2(C(=O)O)CC[C@]3(C(=O)O)[C@H](CCC4[C@@]5(C)CCC(=O)C(C)(C)C5CC[C@]43C)C12` (stereo partly drawn), the activation in assay [1] was 33.9%. Further, the Potency entry in assay [2] and in assay [3] was “inactive” each time.

`CC1(C)CCCC2(C)C=C(C(=O)O)C(O)CC12` (stereo not drawn): the activation in assay [1] was -19.1%. The Potency result in assay [2] and in assay [3] was “inactive” in each case.

Regarding `CC1=C(C)C(=O)OC(C(C)C2C(O)CC3C4C5OC5C5(O)CC(OC6OC(CO)C(OC7OC(C)C(O)C(O)C7O)C(O)C6O)CC(O)C5(C)C4CCC32C)C1` (stereo not drawn), the activation in assay [1] is -6.87%. For the same compound, the Potency entry in assay [2] and in assay [3] was “inactive” in each case.

Take `CC1(C)CCCC2(C)C1C(O)C=C(CO)C2(O)C(=O)O` (stereo not drawn): in assay [1], the activation was -13.7%. Besides, the Potency entry in assay [2] and in assay [3] was “inactive” throughout.
